Most compounds without a hit are left out; they make up all but 7.5% or so of the library.
NPC1 prom act – NPC1 promoter activation; Huh7 NPC1 promoter luciferase reporter, 24 h; Potency, µM (highest dose often 9.22 µM), for the others: at the top dose activation, most hits filed as activators; 2.4% of 320,000 active; further: % of control where 0% means no effect; nearly all actives have a fitted effect of over 60% in size
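Stable NPC1-promoter luciferase Huh7 line; cpd (DMSO) 24 h, 37 °C, 5% CO2; Amplite luciferase reagent 10 min RT; luminescence readout. qHTS format.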
SMN2 splice enh – increases expression of the SMN2 splice variant; HEK293 SMN2-luciferase splicing reporter, luminescence, 30-36 h; Potency, µM (series often up to 46.1 µM), for inactives: at the top dose activity change, positive = activation, most hits filed as activators; 2.8% of 210,000 active; AID 1458; further: % of control where 0% means no effect; nearly all actives have a fitted effect of over 55% in size
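qHTS luciferase splicing reporter: luminescence rises when SMN2 exon 7 is included in transfected HEK293 cells. Compound exposure lasted 30-36 h at 37C, with 4.5 mM final sodium butyrate as control, followed by a ONE-Glo read.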
FLuc counter – inhibits or activates purified firefly luciferase, miR-21 counter-screen. P08659. purified FLuc, Km substrates, luminescence inhibition. Potency, µM (doses to about 57.5 µM), for the others: at the top dose activity change, negative = inhibition, most hits filed as inhibitors. 6.9% of 360,000 active;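 further: plate controls were vehicle for no effect and reference inhibitor for full effect; nearly all actives have a fitted effect of over 55% in size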
Target sequence (P08659 whole entry, looked up): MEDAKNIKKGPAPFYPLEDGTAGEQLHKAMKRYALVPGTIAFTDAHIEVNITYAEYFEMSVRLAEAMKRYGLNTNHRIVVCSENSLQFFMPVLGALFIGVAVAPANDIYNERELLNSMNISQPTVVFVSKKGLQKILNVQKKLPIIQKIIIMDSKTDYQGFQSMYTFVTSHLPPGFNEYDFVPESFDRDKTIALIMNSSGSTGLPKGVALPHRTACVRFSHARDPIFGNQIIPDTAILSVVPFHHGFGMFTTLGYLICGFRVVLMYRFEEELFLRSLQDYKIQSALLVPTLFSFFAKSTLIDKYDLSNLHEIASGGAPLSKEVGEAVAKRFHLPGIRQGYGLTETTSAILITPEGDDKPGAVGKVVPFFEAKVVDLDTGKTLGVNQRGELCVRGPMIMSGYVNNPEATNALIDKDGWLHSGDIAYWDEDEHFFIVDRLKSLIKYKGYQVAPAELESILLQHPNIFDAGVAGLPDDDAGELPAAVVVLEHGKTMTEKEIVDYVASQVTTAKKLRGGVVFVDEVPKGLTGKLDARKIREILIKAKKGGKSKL
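Purified P. pyralis luciferase (10nM final) with 10uM D-luciferin and 10uM ATP (Km levels) in 50mM Tris acetate pH 7.5, 10mM Mg acetate, 0.01% Tween-20, 0.05% BSA; qHTS 6-point titration, ~60 µM downward; luminescence read.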
ELG1 genotoxic – genotoxicity induction in ELG1-luciferase HEK293T cells | HEK293T ELG1-luciferase reporter, luminescence, 16 h | Potency, µM (doses to about 46 µM), for the others: at the highest dose activity change, positive = activation, usual class: activators | 1.3% of 330,000 active; further: % of control where 0% means no effect; nearly all actives have a fitted effect of over 60% in size
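DMSO vehicle served as control against compound-treated ELG1-luciferase HEK293T cells; exposure lasted 16 hr at 37 °C and 5% CO2, followed by ONE-Glo luminescence detection after 30 min.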
KinaseGlo FLuc – Kinase-Glo luciferase inhibition (counter-screen). Q27757. Kinase-Glo luciferase, ATP luminescence, 8 min. Potency, µM (highest dose often 38.3 µM), for the others: at the top dose activity change, negative = inhibition, hits mostly inhibitors. 0.28% of 200,000 active. AID 1379; further: on the % scale 0 is the no-effect control and ±100 the full control effect; nearly all actives have a fitted effect of over 60% in size
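Inhibition of Kinase-Glo luciferase light generation was assessed at 10 uM ATP in pH 7.2 imidazole buffer, with luminescence measured after eight minutes at ambient temperature.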
Rab9 promoter act – Rab9 promoter activation | Potency, µM (series often up to 9.22 µM), for inactives: at the top dose activation, negative = inhibition, most hits filed as activators | 2.8% of 320,000 active | Huh7 Rab9 promoter-luciferase reporter, luminescence, 24 h; further: % of control where 0% means no effect; nearly all actives have a fitted effect of over 60% in size
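Steps: seed 1500 Huh7 Rab9-luc cells per well, rest 2 h at 37 °C; add compound in DMSO; incubate 24 h; add luciferase reagent, 10 min ambient; read luminescence.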
Starred values were filed as active, the others as inactive; [ ] = dose if it differs, or a comment. The call rests on the fitted dose curve; in most records, active means well fitted curve in the direction sought with a large enough effect; inconclusive means small, poorly fitted or top-dose-only effect, or another doubt; inactive means no such curve, though single readings can be large; an effect the other way counts as inactive or inconclusive. Potency means the concentration at half of the fitted maximal effect.

`O=C(Nc1ccc(Cl)cc1)c1csc(Cc2ccccc2)n1` gave NPC1 prom act 22.3%, SMN2 splice enh inconclusive, FLuc counter 5.36µM*, ELG1 genotoxic inconclusive, KinaseGlo FLuc 2.2% and Rab9 promoter act inconclusive.
For Cc1cc(N2CCN(C)CC2)nc2ccc(NC(=O)c3ccc4c(c3)OCO4)cc12 the results were NPC1 prom act 28.1%, FLuc counter 13.5µM*, ELG1 genotoxic 19.6%, KinaseGlo FLuc -3.6% and Rab9 promoter act inconclusive.
`O=C(CSc1nnc2ccccn12)Nc1ccc2c(c1)OCCO2` gave NPC1 prom act inconclusive, FLuc counter inconclusive, ELG1 genotoxic inconclusive and Rab9 promoter act 2.51µM*.
Screening COc1ccc(-c2cc(=O)n(-c3nc4ccccc4[nH]3)[nH]2)cc1 returned NPC1 prom act 20.8%, SMN2 splice enh inconclusive, FLuc counter 10.7µM*, ELG1 genotoxic inconclusive, KinaseGlo FLuc -26.3% and Rab9 promoter act inconclusive.
For O=C(Nc1ccc(-c2nc3ccccc3s2)c(O)c1)C1=COCCO1 the results were NPC1 prom act 0.501µM*, SMN2 splice enh 2.24µM*, FLuc counter 0.477µM*, ELG1 genotoxic 16.4µM*, KinaseGlo FLuc -7.5% and Rab9 promoter act 0.708µM*.
`Cc1cccc(NC(=O)Cc2c(F)cccc2Cl)n1` gave NPC1 prom act 2.51µM*, FLuc counter 15.1µM*, ELG1 genotoxic inconclusive and Rab9 promoter act 3.16µM*.
Screening CC(=O)c1c(C)[nH]c(C(=O)Nc2cccc(S(=O)(=O)N3CCCC3)c2)c1C returned ELG1 genotoxic 16.4µM*.
For Cc1ccc(CSC2=Nc3ccccc3C3=NC(CCC(=O)N4CCN(c5ccccc5)CC4)C(=O)N23)cc1 (stereo not drawn) the results were SMN2 splice enh 27.8% and FLuc counter -4.1%.
CCN(CC(=O)Nc1c(F)cccc1F)C(=O)c1ccc(N2CCCCC2)c([N+](=O)[O-])c1 was read as NPC1 prom act 1.3%, FLuc counter -0.9%, ELG1 genotoxic 9.0% and Rab9 promoter act -2.6%.
O=C(NC1CCCC1)c1cc(-c2cccs2)on1 was read as NPC1 prom act 1.58µM*, SMN2 splice enh inconclusive, FLuc counter 4.78µM*, ELG1 genotoxic 9.2µM*, KinaseGlo FLuc -3.8% and Rab9 promoter act 2µM*.
Screening O=C(/C=C/c1ccc2ccccc2n1)N1CCN(S(=O)(=O)c2ccccc2F)CC1 returned NPC1 prom act -8.6%, FLuc counter -3.1%, ELG1 genotoxic -4.4% and Rab9 promoter act -10.5%.
`NS(=O)(=O)c1ccc(NC(=O)/C=C/c2ccccc2[N+](=O)[O-])cc1` gave NPC1 prom act 0.7%, SMN2 splice enh -9.3%, FLuc counter 4.3%, ELG1 genotoxic -2.5%, KinaseGlo FLuc -3.0% and Rab9 promoter act 0.0%.
CCOc1ccc(-c2cc3c(=O)n(CC(=O)Nc4c(C)cccc4C)ccn3n2)cc1 was read as FLuc counter -2.9%.
O=C(CSC1=Nc2ccccc2C2=NC(Cc3ccccc3)C(=O)N12)Nc1ccccc1C(F)(F)F (stereo not drawn) was read as FLuc counter 2.3%.
`Cc1c(CCC(=O)NCCC(=O)O)c(=O)oc2c(C)c3oc4c(c3cc12)CCCC4` gave NPC1 prom act -4.4%, FLuc counter inconclusive, ELG1 genotoxic 4.8% and Rab9 promoter act 11.6%.
Screening Cc1ccc(NC(=O)CCc2c(C)nn(-c3ccc(N4CCCCC4)nn3)c2C)cc1F returned NPC1 prom act 2µM*, FLuc counter 3.38µM*, ELG1 genotoxic inconclusive and Rab9 promoter act 3.98µM*.
`O=C(Nc1cccc(F)c1)Nc1cccc(Cl)c1` gave NPC1 prom act 29.1%, FLuc counter 23.9µM*, ELG1 genotoxic -1.5% and Rab9 promoter act inconclusive.
CCOC(=O)c1cccc(NC(=O)Nc2c(C)n(C)n(-c3ccccc3)c2=O)c1 was read as SMN2 splice enh 0.0% and FLuc counter 2.3%.
O=C1COc2ccc(-c3csc(NCCc4ccccc4)n3)cc2N1 was read as NPC1 prom act -1.5%, SMN2 splice enh -50.6%, FLuc counter 26.9µM*, ELG1 genotoxic -6.9%, KinaseGlo FLuc 0.8% and Rab9 promoter act -0.4%.
Screening COc1ccc(C(=O)Nc2nc3c(s2)CCCC3)cc1Cl returned FLuc counter 2.39µM*.
`Brc1ccc(-c2nc(-c3ccncc3)no2)cc1` gave NPC1 prom act 2.24µM*, FLuc counter 2.39µM*, ELG1 genotoxic inconclusive and Rab9 promoter act 3.16µM*.
CCN(CCCNC(=O)c1nn(-c2ccc(OC)c(Cl)c2)c(=O)c2c1c1ccccc1n2C)c1cccc(C)c1 was read as SMN2 splice enh -0.1% and FLuc counter 0.5%.
`CN(Cc1cc(-c2ccccc2)on1)C(=O)c1cc(COc2c(F)cccc2F)on1` gave NPC1 prom act 23.7%, FLuc counter 23.9µM*, ELG1 genotoxic 16.2%, KinaseGlo FLuc 2.9% and Rab9 promoter act 2.51µM*.
Cc1ccc2nc(COc3ccc(Cl)cc3)cc(=O)n2c1 was read as NPC1 prom act 3.55µM*, SMN2 splice enh 12.6µM*, FLuc counter inconclusive, ELG1 genotoxic 23.1%, KinaseGlo FLuc 2.6% and Rab9 promoter act 1.26µM*.
For COc1ccc(C(=O)Nc2ccc3oc(-c4ccc5ccccc5c4)nc3c2)cc1Br the results were SMN2 splice enh -7.3% and FLuc counter inconclusive.
For CCCOc1ccc(C(=O)NNC(=S)NC(=O)c2cc(-c3ccc(Cl)cc3)nc3ccccc23)cc1 the results were NPC1 prom act -9.3%, SMN2 splice enh -9.3%, FLuc counter inconclusive, ELG1 genotoxic -5.2%, KinaseGlo FLuc -5.4% and Rab9 promoter act -6.0%.
For O=C(O)Cc1ccc2sc(-c3ccccc3)nc2c1 the results were NPC1 prom act 13.7%, SMN2 splice enh 21.2%, FLuc counter 19µM*, ELG1 genotoxic 8.0%, KinaseGlo FLuc inconclusive and Rab9 promoter act 20.8%.
CSc1cccc(NC(=O)c2cnn3ccccc23)c1 was read as NPC1 prom act 2.51µM*, FLuc counter 4.26µM*, ELG1 genotoxic inconclusive and Rab9 promoter act 2µM*.
`Cc1ccc(CNC(=O)C2CCCN(S(=O)(=O)c3cn(C)cn3)C2)cc1` (stereo not drawn) gave FLuc counter 1.9%.
`CCC1CSC(=Nc2ccc(C)cc2)N1C(=O)CN1C(=O)NC2(CCCC2)C1=O` (stereo not drawn) gave NPC1 prom act 0.562µM*, FLuc counter 16.9µM*, ELG1 genotoxic 2.59µM* and Rab9 promoter act 0.794µM*.

Source: PubChem (National Center for Advancing Translational Sciences (NCATS))
